Experimental data from PubChem BioAssay AID1259309 (ICCB-Longwood Screening Facility, Harvard Medical School, 2017).
Several values for one entry are separate records, joined by “and”; a condition that tells them apart may be missing. Identical values can stand only once. Among all 330,000 compounds or so, about 1,800 (0.55%) were called active. Rule as the data show it: active = growth inhibition above about 68%; inactive = the rest. The entries come from a sample that favours actives as a whole.

Assay: growth inhibition of ugtP-null S. aureus, primary screen, RN4220 ugtP deletion, OD600 (AID 1259309);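 also: plate controls were untreated wells for no effect and antibiotic for full effect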
Settings: 16 h, active compounds read high
With `CC(C)(C)OC(=O)C1=C(CO)CS[C@@H]2[C@H](NC(=O)Cc3ccccc3)C(=O)N12` the growth inhibition was 101% (active). With `COc1ccc(N(CC(=O)NN=Cc2ccco2)S(=O)(=O)c2ccccc2)cc1Cl` the growth inhibition was 2.1% (inactive). For `CC(C)NC(=O)CC(=O)NN=Cc1c(F)cccc1Cl`, the growth inhibition was -1.54% (inactive). With `COC(=O)c1cc(OC)ccc1-c1ccc(OC)cc1` the growth inhibition was 24.4% (inactive). For `O=C(CNc1ccc2ccccc2c1)NN=Cc1ccc(C(=O)O)cc1`, the growth inhibition was 1.63% (inactive). For `CON=Cc1cc(C(=O)c2ccc(Cl)cc2Cl)cn1C`, the growth inhibition was -4.32% (inactive). In the case of `COc1cccc(-c2cnc(OC(C)(C)C)nc2OC(C)(C)C)c1`, the growth inhibition is reported as 99.2% (active). With `CCC1=C2CCC3C(=O)N(C)C(=O)C3C2[C@@]2(Cc3ccccc3)C(=NCCOC)OC(=O)N2C1=O` (stereo not given in full) the growth inhibition was -1.76% (inactive). With `Cc1ccc(OC(=O)c2cc3ccccc3o2)cc1` the growth inhibition was 98% (active). With `Oc1ccccc1C=NNc1nccnc1Cl` the growth inhibition was 0.00308% (inactive). For `O=S(=O)(NCc1ccccn1)c1ccc(Br)s1`, the growth inhibition was 5.99% (inactive). In the case of `Oc1ccc(CC2CNC(=S)N2CCc2cc(C(F)(F)F)cc(C(F)(F)F)c2)cc1` (stereo not given), the growth inhibition is reported as 10.9% (inactive) and 22.1% (inactive). With `Cn1ccc(=Nc2ccc(NC(=O)c3ccc(N=c4ccn(C)c5ccc([N+](=O)[O-])cc45)cc3)cc2)cc1` the growth inhibition was 99.6% (active). For `COc1ccc(NC(=O)/C(Cl)=C(/Cl)S(=O)Cc2ccc(C)cc2)cn1` (stereo not given), the growth inhibition was 99.4% (active). For `COc1ccc(C=NNC(=O)COc2ccc(C(C)(C)C)cc2)cc1Cn1nc(C)cc1C`, the growth inhibition was 0.349% (inactive). For `COCc1cc(C)nc(OCC(=O)NN=Cc2ccc(C)cc2)c1C#N`, the growth inhibition was 3.45% (inactive). In the case of `COc1ccc(C(=O)NC(=S)Nc2ccccc2N2CCN(S(C)(=O)=O)CC2)cc1OC`, the growth inhibition is reported as -0.518% (inactive). In the case of `Cc1cc(C=NNC(=O)c2ccccn2)c(C)n1-c1cccc([N+](=O)[O-])c1`, the growth inhibition is reported as 6.51% (inactive). With `COc1cccc(C=NNC(=O)CSCC(=O)Nc2ccccc2)c1O` the growth inhibition was -4.58% (inactive). In the case of `ON=C1CC2(CC(=NO)C1=NO)OCCO2`, the growth inhibition is reported as -5.45% (inactive). For `CCOc1ccc(C=NNc2cc(N3CCOCC3)nc(C)n2)c(O)c1`, the growth inhibition was 1.85% (inactive). With `Cc1nc2c(-c3ccccc3)c(C)[nH]n2c(=O)c1Cl` the growth inhibition was 3.35% (inactive). With `Cc1ccc(S(=O)(=O)N(Cc2cccc([N+](=O)[O-])c2)C(=O)N2CCN(C)CC2)cc1` the growth inhibition was 2.43% (inactive). In the case of `Cc1nnc(SCc2cc(=O)[nH]c(N3CCN(Cc4ccccc4)CC3)n2)s1`, the growth inhibition is reported as 0.849% (inactive). With `COc1ccc(CC(=O)NCC(=O)NN=Cc2ccc(C)o2)cc1` the growth inhibition was 8.44% (inactive). With `S=c1[nH]nc(-c2cccc(Cl)c2)n1N=Cc1ccc(-c2ccccc2Br)o1` the growth inhibition was 27.2% (inactive). In the case of `Cc1ccc(S(=O)(=O)N=Cc2ccco2)cc1`, the growth inhibition is reported as 4.28% (inactive). In the case of `O=C(CCl)N(Cc1cccc([N+](=O)[O-])c1)c1cccc(Cl)c1`, the growth inhibition is reported as 97.8% (active). With `O=C(CN1CCN(Cc2ccccc2)CC1)NN=Cc1ccc(Br)s1` the growth inhibition was -1.87% (inactive). With `COc1ccc(/C=C\C(=O)Oc2cccc(C=NNC(=O)Cc3ccc(OC)c(OC)c3)c2)cc1` the growth inhibition was 28.2% (inactive). In the case of `CCc1ccc(C=Nn2c(C)cc(C)c(C#N)c2=O)cc1`, the growth inhibition is reported as 11.9% (inactive). For `COc1ccc(Cl)cc1C(=O)NNC(=S)NC(=O)/C=C/c1ccco1`, the growth inhibition was -0.168% (inactive). In the case of `O=C(O)C1=CC(c2ccc3c(c2)OCO3)CC(OCc2ccc(CO)cc2)O1` (stereo not given), the growth inhibition is reported as -2.53% (inactive) and -0.0237% (inactive). In the case of `Cc1ccc(SC(=NS(=O)(=O)c2ccc(Cl)cc2)c2ccccc2)cc1`, the growth inhibition is reported as 60.7% (inactive). With `O=C1/C(=C/c2cccs2)CCc2ccccc21` the growth inhibition was 18.9% (inactive).
